Values joined by “and” are separate entries in the source; they are usually repeats but may differ in a detail not shown here. Equal values may be shown once. Results filed as inconclusive are left out. A number with no mark means an inactive call. Active and inactive are the calls of the source. The call rests on the fitted dose curve; in most records, active means well fitted activation curve with a large enough effect; inconclusive means small, poorly fitted or top-dose-only effect; inactive means no such curve, though single readings can be large or run the other way. Square brackets hold non-standard residues; d marks the D form. Peptide text beside a SMILES is read from it. Ala(indol-2-yl) = N[C@@H](Cc1cc2ccccc2[nH]1)C(=O)O; Aib = CC(C)(N)C(=O)O
Potency means the concentration at half of the fitted maximal effect.

Cellular tumor antigen p53 (Homo sapiens), sequence (P04637 whole entry, looked up): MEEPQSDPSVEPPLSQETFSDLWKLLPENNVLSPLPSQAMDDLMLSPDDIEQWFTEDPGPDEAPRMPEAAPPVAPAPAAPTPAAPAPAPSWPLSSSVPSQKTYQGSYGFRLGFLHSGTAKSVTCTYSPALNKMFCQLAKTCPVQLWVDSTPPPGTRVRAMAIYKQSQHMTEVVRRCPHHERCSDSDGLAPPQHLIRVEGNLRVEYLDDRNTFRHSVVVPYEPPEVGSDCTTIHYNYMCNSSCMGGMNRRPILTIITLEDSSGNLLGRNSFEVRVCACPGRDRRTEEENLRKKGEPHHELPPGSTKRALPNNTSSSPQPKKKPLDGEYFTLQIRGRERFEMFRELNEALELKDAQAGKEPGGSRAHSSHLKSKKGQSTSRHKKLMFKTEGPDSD

The target of the test is Cellular tumor antigen p53 (Homo sapiens) (UniProt P04637). As to the kind of experiment: Primary qHTS for small molecule compounds that upregulate eGFP-tagged delta133p53alpha (in N-terminal) cells. (AID 2060322). Further: nearly all actives have a fitted effect of over 75% in size.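 On activation: cells pre-induced with doxycycline then dosed without doxycycline; series mostly up to about 56 µM; 0% = DMSO vehicle and 100% = reference activator.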 The following applies: NCI-H358 eGFP-delta133p53alpha fluorescence, 24 h; activation: active compounds read high. A digest of the protocol:
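NCI-H358 cells pre-induced 24 h with 10 ng/ml doxycycline for eGFP-delta133p53alpha, plated dox-free and exposed 24 h at 37C to titrated compounds. Fixed, Hoechst-stained; gated GFP peak intensity by laser scanning cytometry, normalized to DMSO (0%) and 57.5 uM 5-azacytidine (100%).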
In the case of `OCc1nnc2n1-c1ccc(Cl)cc1C(c1ccccc1Cl)=NC2`, the activation was -3.67%.
Same read-out and setting: for `CN(CC[C@H](N)CC(=O)N[C@H]1C=C[C@@H](n2ccc(N)nc2=O)O[C@@H]1C(=O)O)C(=N)N` the value was 7.14%; for `CCCCOC(=O)c1ccnc2cc(C(OCCN3CCCCC3)c3ccccc3Cl)sc12` (centres undefined), 25.7%.
As to `CCC(C)(OC(C)=O)C(=O)O[C@H]1[C@H](OC(C)=O)C[C@@H]2[C@@](C)([C@@H]3C[C@H]4C=CO[C@H]4O3)[C@H](C)C[C@H](OC(C)=O)[C@@]2(COC(C)=O)[C@@]12CO2` (some centres undefined), the activation is -3.82%.
Same read-out and setting: the figure for `CC(C)(NC(=O)[C@@H](N)Cc1ccc(O)cc1)C(=O)N[C@@H](Cc1cc2ccccc2[nH]1)C(=O)N[C@@H](Cc1ccccc1)C(=O)O` (H-Y[Aib][Ala(indol-2-yl)]F-OH) is 7%.
Regarding `C=CC(C)(C)C12C=C(O)C(=O)N3/C(=C\c4cnc[nH]4)C(=O)NC31N(OC)c1ccccc12` (centres undefined), the Potency was 4.65 µM (active).
Consider `CCOP(=O)(OCC)Oc1ccc2c(C)cc(=O)oc2c1`, for which the activation is 6.33%.
The same measure, in the same setting: the figure for `C[C@H]1O[C@@H](n2cnc3c(N)ncnc32)C[C@@H]1O` is 15%; for `COC1CC(O[C@H]2CC[C@@]3(C)C(=CCC4C3C(O)[C@@H](O)[C@]3(C)[C@@H](C(C)=O)CC[C@]43O)C2)OC(C)C1OC1CC(OC)C(OC2OC(C)C(O)C(O)C2O)C(C)O1` (some centres undefined) it is -14.5%; for `C=C[C@H]1CN2CC[C@H]1C[C@@H]2[C@@H](O)c1ccnc2ccccc12` it is 3.57%.
With `C/C=C1/CN2CC[C@]34C(=Nc5ccc(OC)cc53)C2C[C@@H]1C4(CO)C(=O)OC` (some centres undefined), the activation is -9.16%.
On to `CCCOC(=O)Cc1ccc(OCC(=O)N(CC)CC)c(OC)c1`, for which the activation was 4.33%.
The same measure, in the same setting: for `C/C=C(\C)C(O)C(C)/C=C(C)/C=C/C/C(C)=C/Cc1nc(OC)c(OC)c(O[C@@H]2O[C@@H](C)[C@H](O)[C@@H](O)[C@H]2O)c1C` (some centres undefined) the value was -19.1%.
As for `CC(=O)OC[C@]12C[C@H](OC(=O)CC(C)C)C(C)=C[C@H]1O[C@@H]1[C@H](O)C[C@@]2(C)[C@]12CO2`, the Potency is 3.7 µM (active).
Still for that read-out and setting: for `COC1CC(O[C@H]2CC[C@]3(C=O)C4CC[C@]5(C)[C@@H](C6=CC(=O)OC6)CC[C@]5(O)[C@@H]4CC[C@@H]3C2)OC(C)C1O[C@@H]1O[C@H](CO)[C@@H](O[C@@H]2O[C@H](CO)[C@@H](O)[C@H](O)[C@H]2O)[C@H](O)[C@H]1O` (some centres undefined) the value was 3.21 µM (active).
On the same count and under the same terms, the figure for `CC(=O)OC[C@]12C[C@H](O)C(C)=C[C@H]1O[C@@H]1[C@H](O)[C@@H](OC(C)=O)[C@@]2(C)[C@]12CO2` is 0.083 µM (active).
`C=C1CC[C@H]2[C@@H](/C=C(\C)C(=O)[C@@]3(OC(C)=O)C[C@H](C)[C@H](OC(=O)c4ccccc4)[C@@H]3[C@H]1OC(C)=O)C2(C)C`: the activation was -11.5%.
Still for that read-out and setting: for `C[C@]12CC[C@H](OC3OC(CO)C(O)C(O)C3OC3OC(CO)C(O)C(O)C3O)C[C@@H]1CC[C@@H]1C2CC[C@]2(C)[C@@H](C3=CC(=O)OC3)CC[C@]12O` (some centres undefined) the value was 13.4%; for `CN1[C@H]2C[C@H](OC(=O)[C@H](CO)c3ccccc3)C[C@@H]1[C@@H](O)C2`, 1.67%.
On the same count and under the same terms, for `CC(O)(c1ccccc1)C(Cc1ccc(Cl)cc1)n1cncn1` (centres undefined) the value was -8.59%; for `C[C@]12CC[C@H](O)C[C@@H]1CC[C@@H]1[C@@H]2CC[C@]2(C)[C@@H](C3=CC(=O)OC3)CC[C@]12O`, 7.63%.
`CC1=CC2(O)/C=C/C(C)(O)C(O)C(O)/C=C/C(=O)OC23C(=O)NC(CC(C)C)C3C1C` (centres undefined): the activation was 0.763%.
On the same count and under the same terms, for `C[C@]12CC[C@H](O)CC1=CC[C@@H]1C2CC[C@]2(C)[C@@H](C3=CC(=O)OC3)CC[C@]12O` (some centres undefined) the value was 2.29%; for `Clc1ccc([C@]23CNC[C@H]2C3)cc1Cl`, -21.7%; for `CCCCCn1cc(C(=O)c2cccc3ccccc23)c2ccccc21`, 20.5%.
Same read-out and setting: for `C=CC/C=C\C/C=C\CCCCCCCc1cc(O)cc(O)c1` the value was -9.92%; for `CN1CCN(c2nc3ccccc3nc2Cl)CC1`, 1%.
Still for that read-out and setting: for `CC(=O)OC[C@]12[C@H](OC(C)=O)C(=O)[C@@H]3[C@@H](O)[C@@]14O[C@@]3(C)COC(=O)c1cccnc1[C@@H](C)[C@H](C)C(=O)O[C@@H]([C@H](OC(C)=O)[C@@H]2OC(C)=O)[C@]4(C)O` the value was 21.4%.
Take `C[C@H]1CCC[C@H](O)CCC/C=C/c2cc(O)cc(O)c2C(=O)O1`: the activation is -13%.
For the compound `CC12CCC3C(C1)c1c(cc(O)c(C(=O)c4ccccc4)c1OC3(C)C)O2` (centres undefined), the activation is -17.6%.
As for `CC1=CC(=O)[C@@H](O)[C@]2(C)C3[C@@H](O)[C@@H]4OC(=O)[C@@H]([C@H]4C)[C@]3(C)C(=O)C[C@@H]12` (some centres undefined), the Potency is 16.6 µM (active).
On to `CC(N[C@H]1C[C@H]1c1ccccc1)c1ccc2c(c1)OCCO2` (some centres undefined), for which the activation was -13.9% and -18.6%.
Still for that read-out and setting: the figure for `c1ccc([C@@H]2C[C@H]2NC2CCNCC2)cc1` is 13.8%.
For the compound `COC1CC(OC2CCC3(C)C(=CCC4C3CCC3(C)C(C(C)OC5OC(COC6OC(CO)C(O)C(O)C6O)C(O)C(O)C5O)CCC43O)C2)OC(C)C1OC1OC(C)C(O)C(OC)C1O` (centres undefined), the activation is 5.34%.
`CCN1C[C@]2(COC)[C@H](O)C[C@H](OC)[C@]34[C@@H]5C[C@]6(O)[C@H](OC(=O)c7ccccc7)[C@@H]5[C@@](O)([C@H]([C@H](OC)[C@H]23)[C@@H]14)[C@@H](O)[C@@H]6OC`: the activation is 10.3%.
On the same count and under the same terms, the figure for `O=C(N[C@H]1CN2CCC1CC2)c1cc2cccc(Cl)c2s1` is 38.7%; for `CC(CCc1ccc(O)cc1)O[C@@H]1O[C@H](CO[C@H]2OC[C@](O)(CO)[C@H]2O)[C@@H](O)[C@H](O)[C@H]1O` (some centres undefined) it is 2.29%.
As for `CCC1CC2CN3CCc4c([nH]c5ccccc45)C(C(=O)OC)(C2)C13` (centres undefined), the activation is 3.05%.
`C=C(C)C(=O)O[C@H]1[C@@H]2[C@H](C)C(=O)O[C@@H]2C[C@@H](C)[C@@H]2C=CC(=O)[C@]21C`: the Potency is 13.2 µM (active).

(Values after PubChem BioAssay (NCATS).)
